# In PubChem BioAssay (NCI):
# The panel holds about 83,000 compounds, 20% with a hit somewhere; the sample as a whole holds those more often.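 Assay: single dose, 48 h. Readout: percent growth (0 = no net growth; negative = cell death). Active: <10.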 Unmarked numbers belong to inactive results. Activity calls are given as the source filed them.
# What was measured:
# Assay in all cases: NCI-60 one-dose screen, 48 h (100 = growth as untreated, 0 = no growth, -100 = all killed)
# Details in all cases: 10 µM unless noted
# SR leukemia = tested on: SR leukemia
# RPMI-8226 leukemia = tested on: RPMI-8226 leukemia
# OVCAR-8 ovarian = tested on: OVCAR-8 ovarian
# OVCAR-5 ovarian = tested on: OVCAR-5 ovarian
# OVCAR-4 ovarian = tested on: OVCAR-4 ovarian
# SK-OV-3 ovarian = tested on: SK-OV-3 ovarian
# IGROV1 ovarian = tested on: IGROV1 ovarian
# OVCAR-3 ovarian = tested on: OVCAR-3 ovarian
# HS 578T breast = tested on: HS 578T breast
# NCI/ADR-RES ovarian = tested on: NCI/ADR-RES ovarian
# T-47D breast = tested on: T-47D breast
# BT-549 breast = tested on: BT-549 breast
# MDA-MB-435 melanoma = tested on: MDA-MB-435 melanoma
# SW-620 colon = tested on: SW-620 colon
# MCF7 breast = tested on: MCF7 breast
# HCT-116 colon = tested on: HCT-116 colon
# HCC-2998 colon = tested on: HCC-2998 colon
# KM12 colon = tested on: KM12 colon
Compound,growth (SR leukemia),growth (RPMI-8226 leukemia),growth (OVCAR-8 ovarian),growth (OVCAR-5 ovarian),growth (OVCAR-4 ovarian),growth (SK-OV-3 ovarian),growth (IGROV1 ovarian),growth (OVCAR-3 ovarian),growth (HS 578T breast),growth (NCI/ADR-RES ovarian),growth (T-47D breast),growth (BT-549 breast),growth (MDA-MB-435 melanoma),growth (SW-620 colon),growth (MCF7 breast),growth (HCT-116 colon),growth (HCC-2998 colon),growth (KM12 colon)
CC1(C)CC[C@]2(CO)CC[C@]3(C)[C@](O)([C@H](O)C[C@@H]4[C@@]5(C)CCCNC(C)(C)[C@@H]5CC[C@]43C)[C@@H]2C1,3.98% (active),74.4%,101%,106%,96.2%,98.2%,102%,101%,98.9%,100%,84.3%,98.8%,93.2%,99.6%,91.7%,71.3%,58.4%,95%
C#COc1cccc(Nc2ncnc3cc(NC(=O)[C@H](C)Cl)ccc23)c1,92.6% [6.25 µM],100% [6.25 µM],9.3% [6.25 µM] (active),25% [6.25 µM],56.6% [6.25 µM],3.8% [6.25 µM] (active),9.75% [6.25 µM] (active),7.9% [6.25 µM] (active),24.8% [6.25 µM],14.8% [6.25 µM],6.76% [6.25 µM] (active),9.94% [6.25 µM] (active),-25.1% [6.25 µM] (active),14.5% [6.25 µM],11.3% [6.25 µM],7.41% [6.25 µM] (active),5.81% [6.25 µM] (active),17.8% [6.25 µM]
[N-]=[N+]=NCC1OC(n2cnc3c(NC(=O)Nc4ccccc4)ncnc32)C2OC(=O)CC12 (stereo not given),90.1%,98.4%,103%,95.7%,106%,106%,91.3%,95.1%,112%,102%,103%,104%,109%,105%,92.3%,101%,107%,106%
COc1ccc2c(c1)C(C)Cc1c(ncnc1-n1cnc3cc(C)ccc31)N2C (stereo not given),-0.883% (active),11.9%,9.01% (active),78.1%,58.2%,19.8%,27.5%,6.09% (active),36.2%,6.69% (active),44.6%,-3.64% (active),-17.5% (active),25%,16.1%,6.84% (active),10.7%,12.2%
Nc1c(C(=O)Nc2cccc3ncccc23)sc2nc3c(cc12)CN(Cc1ccccc1)CC3,33.9%,58.4%,83%,88.8%,71.5%,78.4%,72.6%,80.1%,76.9%,87.9%,41.3%,71.5%,22.1%,83.7%,53.1%,74.2%,93.5%,86.7%
CS(=O)(=O)Nc1cc(-c2ccc3ncnc(Nc4ccc(F)c(Cl)c4)c3c2)ccc1Cl,35.1%,37.4%,52%,53.9%,52.5%,17.7%,-3.25% (active),36.3%,18.9%,41.6%,12.2%,49.4%,58.2%,75.4%,23.9%,59.5%,79.9%,52.7%
COc1ccc(C2CC(c3ccccc3)=NN2C(=O)c2cc(OC)c(OC)c(OC)c2)cc1O (stereo not given),29.8%,-20.5% (active),24.4%,60.1%,42%,54.9%,3.37% (active),17%,23.5%,-11.9% (active),70.9%,39.7%,-7.61% (active),32.1%,20.3%,13.8%,-1.27% (active),26.3%
CCCCn1c(NC(C)=O)c(S(=O)(=O)c2ccccc2)c2nc3ccccc3nc21,86.9%,107%,98.9%,93.2%,100%,98.5%,76.3%,95.7%,95.9%,97.7%,79.9%,103%,106%,109%,98.4%,127%,113%,103%
Cc1cc(=O)oc2cc(Oc3nc(Br)cn4c(Br)cnc34)ccc12,69.4%,95.5%,64.7%,101%,45.5%,85.5%,77.4%,56.7%,69.9%,57.5%,53.7%,92.2%,87.2%,116%,22.2%,55.5%,105%,78.9%
CCOC(=O)C1=C(CCl)N(C)C(=O)NC1c1ccc2c(c1)OCO2 (stereo not given),19.8%,12.3%,44.9%,76.9%,55.9%,93.7%,74.6%,25.2%,50%,72%,35.6%,37.8%,26.6%,8.16% (active),51.8%,19.1%,94.6%,73.1%
CN(C)c1ccc(C(=S)c2ccc(N(C)C)cc2)cc1,33.2%,83.1%,88.5%,94.8%,83%,82.4%,59.3%,80.7%,94.1%,28.7%,74.2%,83.5%,-13.2% (active),43.9%,46.4%,57.8%,70.6%,47.2%
COc1ccc(C/C(C)=C(\c2ccc(O)cc2)c2ccc(OCCN3CCCCC3)cc2)cc1,22.1%,71.9%,90.7%,83.2%,87.1%,105%,80.6%,88.9%,86.8%,90.5%,53.8%,88.3%,82.1%,91.6%,35.2%,46.5%,80.8%,91.1%
CCCc1cc(=O)oc2c(C(=O)CC(C)C)c(O)c(CC=C(C)C)c(O)c12,14.3%,-12.6% (active),22.3%,53.8%,30.5%,23.3%,36.9%,13.6%,28.1%,0.191% (active),13.5%,1.17% (active),24.3%,27.4%,7.3% (active),14.3%,11%,18.9%
CC(C)(C)c1ccc(S(=O)(=O)Oc2ccc(-c3sc4cc(OS(=O)(=O)c5ccc(C(C)(C)C)cc5)ccc4c3C(=O)c3ccc(OCCN4CCCCC4)cc3)cc2)cc1,104%,93.6%,115%,99.4%,97.1%,88.8%,101%,102%,104%,97.9%,79.1%,97.7%,100%,101%,96.8%,91.6%,98.1%,95.5%
COc1ccc2c(c1)CC[C@@H]1[C@@H]2CC[C@]2(C)c3c(cc(C#N)c4c3sc3ccccc34)C[C@@H]12,89.3%,95.8%,101%,80.6%,107%,108%,101%,108%,94.6%,101%,102%,114%,105%,99.5%,106%,108%,92.7%,109%
